This assay deals with zebrafish ABCB5 (Abcb5) multidrug transporter. As to the kind of experiment: qHTS for characterization and localization of zebrafish homologs of the human ABCB1 multidrug transporter: ABCB5 transfected cells. The conditions noted are these: CellTiter-Glo luminescence viability, 72 h. The source says: The zebrafish has emerged as a potential model to study the blood-brain barrier (BBB) given its similarities with mammalian systems. However, little information has been available with regard to homologous ATP-binding cassette transporters expressed at the zebrafish BBB. Two transporters that are highly expressed at the human BBB are P-glycoprotein (P-gp, encoded by the ABCB1 gene) and ABCG2 (encoded by the ABCG2 gene). In this study, we focus on characterization of P-gp homologs in the zebrafish, which has two genes that are homologous to human ABCB1 - abcb4 and abcb5. We generated stably-transfected cell lines to determine their substrate specificities. […] Zebrafish abcb4 also colocalized with claudin 5 expression in brain endothelial cells.
A high-throughput screen was performed as previously described on empty vector transfected cells, P-gp-overexpressing MDR-19 cells and cells transfected with full-length zebrafish abcb4 (ZF Abcb4) or abcb5 (ZF Abcb5). Briefly, cells were plated into 1536-well plates at a density of 500 cells/well in 5 uL media. […] CellTiter-Glo reagent (Promega) was dispensed into the wells, incubated for 5 min and luminescence was read on a ViewLux instrument (Perkin-Elmer). […]
(qHTS replaces the single test concentration by a dilution series.)

Records with an inconclusive call do not appear. Activity calls are given as the source filed them. The call rests on the fitted dose curve; in most records, active means well fitted inhibition curve with a large enough effect; inconclusive means small, poorly fitted or top-dose-only effect; inactive means no such curve, though single readings can be large or run the other way.

In the case of `C[C@@H]1[C@@H](CC(C[C@H]2O[C@@H]3O[C@]4(C)CC[C@@H]5[C@H](C)CC[C@@H]([C@H]2C)[C@@]35OO4)C[S+](=O)([O-])c2ccc(COC(=O)N(C)C)cc2)O[C@@H]2O[C@]3(C)CC[C@H]4[C@H](C)CC[C@@H]1[C@@]24OO3` (some centres not stated), the Potency is 590 nM (active). As to `C=CCON=C(C[C@H]1O[C@@H]2O[C@]3(C)CC[C@@H]4[C@H](C)CC[C@@H]([C@H]1C)[C@@]24OO3)[C@H]1O[C@@H]2O[C@]3(C)CC[C@H]4[C@H](C)CC[C@@H]([C@@H]1C)[C@@]24OO3`, the Potency was 526 nM (active).

The record behind these values is PubChem BioAssay AID1508633 (National Center for Advancing Translational Sciences (NCATS), 2021).
